# Source: PubChem BioAssay (NCATS)
# “And” between values parts separate entries of the source, which are not always exact repeats. Equal entries are not always repeated. Results filed as inconclusive are left out. Where a call stands in place of a potency, no number is given. The source holds several records for some structures; these can differ, active in one and inactive in another. The source made the active and inactive calls. Unless noted, calls come from the whole dose curve; as a rule, active = well fitted curve in the direction sought with a large enough effect; inconclusive = small, poorly fitted or top-dose-only effect, or another doubt; inactive = no such curve, though single readings can be large; an effect the other way counts as inactive or inconclusive.
# Columns and labels:
# [1] = P-glycoprotein substrates identified in KB-8-5-11 adenocarcinoma cell line, qHTS therapeutic library screen (AID 1346987); note: nearly all actives have a fitted effect of over 65% in size; note: potency is the fitted concentration of half-maximal effect
# How it was run: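 In this qHTS, P-gp-rich KB-8-5-11 cells received library compounds across a concentration range. Viability was quantified by luminescence after 72 h at 37 degree C.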
# [2] = qHTS of pediatric cancer cell lines to identify multiple opportunities for drug repurposing: Primary screen for TC32 cells (AID 1347089); note: nearly all actives have a fitted effect of over 60% in size; note: potency is the fitted concentration of half-maximal effect
# How it was run: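 Luminescent CellTiter-Glo read-out of metabolically active TC32 cells after 48 h compound exposure. Primary: MIPE 11-point, 0.78 nM–46 µM; NPC 8-point, 0.59 nM–46 µM. Confirmatory: 11-point dilutions.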
# [3] = Natriuretic polypeptide receptor (hNpr1) antagonism - Pilot counterscreen GloSensor control cell line (AID 1347045; calls by dose curve; note: series mostly up to about 38 µM)
# How it was run: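 HEK293 cGMP-sensor cells; 2% GloSensor reagent 2 h RT; LOPAC compounds in 1:5 titrations 30-50 min; 50 uM SNP 20 min; luminescence pre-read and post-read.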
# [4] = molecular target: Atrial natriuretic peptide receptor 1 (Homo sapiens) (UniProt P16066); assay: Natriuretic polypeptide receptor (hNpr1) antagonism - Pilot screen (AID 1347049; calls by dose curve;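 note: HEK293 cells with hNpr1 and GloSensor cGMP luciferase stimulated by 0.1 nM hNppA; agonist-evoked cGMP luminescence read 20 min after hNppA addition; series mostly up to about 58 µM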)
# Atrial natriuretic peptide receptor 1 (Homo sapiens), sequence (P16066 whole entry, looked up): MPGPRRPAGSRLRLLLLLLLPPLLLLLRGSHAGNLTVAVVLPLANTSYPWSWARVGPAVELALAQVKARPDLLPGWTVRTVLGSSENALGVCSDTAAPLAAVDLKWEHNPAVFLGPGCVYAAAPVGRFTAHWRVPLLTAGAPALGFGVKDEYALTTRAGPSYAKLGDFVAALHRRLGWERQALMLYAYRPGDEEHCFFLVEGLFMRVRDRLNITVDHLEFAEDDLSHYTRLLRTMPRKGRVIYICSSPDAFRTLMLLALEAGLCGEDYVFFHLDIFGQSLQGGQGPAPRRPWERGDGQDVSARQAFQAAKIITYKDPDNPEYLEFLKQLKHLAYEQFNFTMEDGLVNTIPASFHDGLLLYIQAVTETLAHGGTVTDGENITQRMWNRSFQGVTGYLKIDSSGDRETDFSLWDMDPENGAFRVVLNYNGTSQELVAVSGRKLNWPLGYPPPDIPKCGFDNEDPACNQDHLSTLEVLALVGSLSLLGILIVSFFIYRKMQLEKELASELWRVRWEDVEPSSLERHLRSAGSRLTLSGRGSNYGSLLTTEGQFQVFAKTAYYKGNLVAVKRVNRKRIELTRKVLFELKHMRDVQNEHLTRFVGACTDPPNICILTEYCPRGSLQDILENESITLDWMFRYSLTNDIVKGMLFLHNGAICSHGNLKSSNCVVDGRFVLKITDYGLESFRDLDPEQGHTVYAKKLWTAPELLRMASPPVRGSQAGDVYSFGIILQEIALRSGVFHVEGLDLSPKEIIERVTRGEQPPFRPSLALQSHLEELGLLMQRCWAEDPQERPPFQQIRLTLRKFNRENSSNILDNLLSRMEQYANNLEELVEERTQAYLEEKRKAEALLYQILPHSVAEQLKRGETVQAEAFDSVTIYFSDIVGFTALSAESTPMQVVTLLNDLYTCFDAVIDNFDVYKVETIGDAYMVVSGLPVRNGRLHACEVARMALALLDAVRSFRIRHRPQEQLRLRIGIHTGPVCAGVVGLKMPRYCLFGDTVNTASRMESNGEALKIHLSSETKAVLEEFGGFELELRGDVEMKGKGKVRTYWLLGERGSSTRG
# How it was run: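 Cells expressing receptor plus cGMP biosensor are seeded and incubated overnight at 37C, then loaded with GloSensor reagent (2% final) at room temperature for 2 h. Library compounds go on for 30 min. A pre-read precedes agonist (hNppA, 0.1 nM final) and a 20-min readout.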
# [5] = molecular target: Parathyroid hormone/parathyroid hormone-related peptide receptor (Homo sapiens) (UniProt Q03431); assay: qHTS for PTHR1 Agonists: Optimization Screen against the NCGC LOPAC library (AID 1347079);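 note: GloSensor cAMP luminescence in HEK-293 GP2 cells expressing human PTHR1 with IBMX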
# Parathyroid hormone/parathyroid hormone-related peptide receptor (Homo sapiens), sequence (Q03431 whole entry, looked up): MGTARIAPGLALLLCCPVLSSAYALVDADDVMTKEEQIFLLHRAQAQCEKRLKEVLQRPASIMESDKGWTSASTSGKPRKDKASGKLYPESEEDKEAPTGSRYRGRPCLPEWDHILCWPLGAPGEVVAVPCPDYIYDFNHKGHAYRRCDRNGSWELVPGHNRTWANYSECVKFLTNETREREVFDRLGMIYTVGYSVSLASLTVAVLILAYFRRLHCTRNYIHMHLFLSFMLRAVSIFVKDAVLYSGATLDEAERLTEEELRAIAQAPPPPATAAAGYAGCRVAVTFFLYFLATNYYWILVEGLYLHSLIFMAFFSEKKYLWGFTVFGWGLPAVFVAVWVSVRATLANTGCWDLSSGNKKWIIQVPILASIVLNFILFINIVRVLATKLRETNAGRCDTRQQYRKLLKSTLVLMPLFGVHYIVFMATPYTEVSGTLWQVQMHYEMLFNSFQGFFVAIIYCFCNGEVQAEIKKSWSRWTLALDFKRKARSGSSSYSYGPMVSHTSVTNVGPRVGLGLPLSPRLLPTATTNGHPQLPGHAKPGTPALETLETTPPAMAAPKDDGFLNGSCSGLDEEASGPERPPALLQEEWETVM
# How it was run: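 Signal increase flags agonism. GP2 cells, derived from HEK-293, express human PTHR1 and a GloSensor cAMP construct.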
# [6] = molecular target: T1, Tyrosine-protein phosphatase non-receptor type substrate 1 (Homo sapiens) + Leukocyte surface antigen CD47 (Homo sapiens) (UniProt P78324+Q08722); assay: CD47-SIRPalpha protein protein interaction - Alpha assay qHTS validation (AID 1347059);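 note: bead proximity luminescence from CD47 binding SIRPalpha after compound preincubation with SIRPalpha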
# T1 sequence (P78324 whole entry, looked up, the tested form may be a part): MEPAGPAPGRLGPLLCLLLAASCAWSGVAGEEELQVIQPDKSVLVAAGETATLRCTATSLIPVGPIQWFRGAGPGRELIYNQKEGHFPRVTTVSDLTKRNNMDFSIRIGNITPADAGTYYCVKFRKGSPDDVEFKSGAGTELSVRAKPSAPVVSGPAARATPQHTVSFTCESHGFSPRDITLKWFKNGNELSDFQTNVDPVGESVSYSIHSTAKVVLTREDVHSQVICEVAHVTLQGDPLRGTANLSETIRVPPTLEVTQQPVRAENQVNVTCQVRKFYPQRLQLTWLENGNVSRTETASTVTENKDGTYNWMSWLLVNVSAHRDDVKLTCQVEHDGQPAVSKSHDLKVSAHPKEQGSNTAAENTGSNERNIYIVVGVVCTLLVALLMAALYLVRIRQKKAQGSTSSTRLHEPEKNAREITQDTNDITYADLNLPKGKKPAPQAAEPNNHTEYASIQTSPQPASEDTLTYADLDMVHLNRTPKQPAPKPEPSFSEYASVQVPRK
# T1 sequence (Q08722 whole entry, looked up, the tested form may be a part): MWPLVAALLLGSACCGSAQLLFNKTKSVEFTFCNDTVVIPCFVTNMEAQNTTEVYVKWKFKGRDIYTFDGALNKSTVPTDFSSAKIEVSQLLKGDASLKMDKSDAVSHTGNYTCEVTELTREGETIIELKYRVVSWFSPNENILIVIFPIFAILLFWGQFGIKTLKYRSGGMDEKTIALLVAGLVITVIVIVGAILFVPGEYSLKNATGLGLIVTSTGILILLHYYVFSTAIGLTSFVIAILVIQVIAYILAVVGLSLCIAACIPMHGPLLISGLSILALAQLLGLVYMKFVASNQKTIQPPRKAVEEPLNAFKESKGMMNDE
# How it was run: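 In PBS (pH 7.4) with 0.05% IGEPAL CA-630, compound is preincubated with biotin-Avi-SIRPalpha ectodomain before His-CD47 ectodomain and affinity beads are added. Light-protected room-temperature incubations; AlphaScreen readout.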
# [7] = NS1 protein of Zika virus - qHTS assay to identify small molecule inhibitors in human HEK 293 cells (AID 1347053); note: series mostly up to about 46 µM; nearly all actives have a fitted effect of over 55% in size
# How it was run: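 In this cell-based screen, HEK 293 cultures received compound for one hour before Zika MR766 at MOI = 0.5. NS1 was quantified 24 hours later by TR-FRET, normalized to virus-free wells and infected wells.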
# [8] = molecular target: T1, Tyrosine-protein phosphatase non-receptor type substrate 1 (Homo sapiens) + Leukocyte surface antigen CD47 (Homo sapiens); assay: CD47-SIRPalpha protein protein interaction - LANCE assay qHTS validation (AID 1347057; active = well fitted curve in the direction sought with a large enough effect in the signal ratio, with a control signal flat, not every such curve was filed as active; the % refers to the signal ratio; note: series mostly up to about 38 µM)
# How it was run: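 Inhibition of soluble CD47/SIRPalpha ectodomain association by titrated compounds, measured as 665/615 nm time-resolved FRET ratio after sequential 30 min room-temperature incubations.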
# [9] = molecular target: T1, Tyrosine-protein phosphatase non-receptor type substrate 1 (Homo sapiens) + Leukocyte surface antigen CD47 (Homo sapiens); assay: CD47-SIRPalpha protein protein interaction - HTRF assay qHTS validation (AID 1347058; active = well fitted curve in the direction sought with a large enough effect in the signal ratio, not every such curve was filed as active; the % refers to the signal ratio; note: series mostly up to about 38 µM)
# How it was run: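 Soluble extracellular domains (6His-CD47, Avi-tag-biotinylated SIRPalpha) in PBS pH 7.4 with 0.05% IGEPAL CA-630. Compounds were preincubated 30 min at RT with CD47 and anti-His-Eu, then SIRPalpha and SAV-XL665 were added. TR-FRET 665/615 ratio.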
structure (smiles),measurement,setting,value
Oc1ccc(C2=Cc3ccc(O)cc3OC2)cc1,Potency,[1],9.35 µM (active) and 6.51 µM (active)
same,Potency,[2],7.39 µM (active)
CON=C(C(=O)N[C@@H]1C(=O)N2C(C(=O)OCOC(=O)C(C)(C)C)=C(C=Cc3scnc3C)CS[C@H]12)c1csc(N)n1,Potency,[1],inactive
same,Potency,[2],inactive
c1cc(-c2sc(-c3ccncc3)c(-c3ccncc3)c2-c2ccncc2)ccn1,Potency,[1],inactive
same,Potency,[2],inactive
CCCCCN(C)CCC(O)(P(=O)(O)O)P(=O)(O)O,Potency,[3],inactive
same,outcome,[4],inactive
same,outcome,[5],inactive
same,Potency,[2],inactive
Clc1ccc(C(c2ccc(Cl)cc2)n2cc[n+](CC(OCc3ccc(Cl)cc3Cl)c3ccc(Cl)cc3Cl)c2)cc1 (stereo not given),outcome,[4],inactive
same,outcome,[6],inactive
same,outcome,[5],inactive
same,Potency,[2],inactive
CC(=O)O[C@]1(C(C)=O)CC[C@H]2[C@@H]3C=C(Cl)C4=CC(=O)[C@@H]5C[C@@H]5[C@]4(C)[C@H]3CC[C@@]21C,outcome,[4],inactive
same,Potency,[7],inactive
same,outcome,[8],inactive
same,outcome,[9],inactive
same,outcome,[6],inactive
same,outcome,[5],inactive
same,Potency,[2],inactive
CC/C(=C(\c1ccccc1)c1ccc(OCCN(C)C)cc1)c1ccccc1,outcome,[4],inactive
same,Potency,[7],inactive
same,outcome,[5],inactive
C[N+](C)(C)CCCCCC[N+](C)(C)C,Potency,[3],inactive
same,outcome,[4],inactive
same,Potency,[7],inactive
same,outcome,[8],inactive
same,outcome,[9],inactive
same,outcome,[6],inactive
same,outcome,[5],inactive
same,Potency,[2],inactive
O=C(O)c1cc(O)c2c(c1)C(=O)c1cccc(O)c1C2=O,Potency,[1],inactive
same,Potency,[2],inactive
CC(C)C[C@H](CC(=O)O)C(=O)N[C@@H](Cc1c[nH]c2ccccc12)C(=O)N[C@@H](C)c1ccccc1,Potency,[1],inactive
same,Potency,[2],inactive
COC[C@@H](c1ccc(C(F)(F)F)cc1)N1CCN(C2(C)CCN(C(=O)c3c(C)ncnc3C)CC2)C[C@H]1C,Potency,[1],inactive
same,Potency,[2],inactive
COC(=O)C1=CO[C@@H](O)[C@@H]2C(CO)=CC[C@@H]12,Potency,[1],inactive
same,Potency,[2],inactive
O=C(CCCCCCC(=O)Nc1ccccc1)NO,Potency,[1],4.61 µM (active) and 3.66 µM (active) and 6.62 µM (active)
same,Potency,[2],6.64 µM (active) and 14.7 µM (active)
Clc1ccc(Cn2c(CN3CCCC3)nc3ccccc32)cc1,Potency,[3],inactive
same,outcome,[4],inactive
same,outcome,[8],inactive
same,outcome,[9],inactive
same,outcome,[6],inactive
same,outcome,[5],inactive
O=C1c2c(O)cc(O)cc2O[C@H](c2cc(O)c(O)c(O)c2)[C@H]1O,Potency,[1],inactive
same,Potency,[2],inactive
CC(=O)Nc1ccc([C@H](C)C(=O)Nc2ncc(C(C)C)s2)cc1,Potency,[1],3.72 µM (active) and 3.66 µM (active)
same,Potency,[2],16.5 µM (active)
O=c1c(-c2ccc(O)cc2)coc2cc(O)ccc12,Potency,[3],inactive
same,outcome,[4],inactive
same,Potency,[7],inactive
same,outcome,[5],inactive
same,Potency,[2],inactive
O=c1cc(-c2ccc(O)cc2)oc2cc(O)cc(O)c12,outcome,[4],inactive
same,Potency,[7],inactive
same,outcome,[8],inactive
same,outcome,[6],inactive
same,outcome,[5],inactive
same,Potency,[2],inactive
COc1cc(Nc2ncc(F)c(Nc3ccc4c(n3)NC(=O)C(C)(C)O4)n2)cc(OC)c1OC,Potency,[1],2.59 µM (active) and 18.4 µM (active) and inactive
same,Potency,[2],inactive
Cc1cc(OCCCc2c(C(=O)O)n(Cc3cccnc3)c3c(-c4c(COc5ccc(N6CCN([S+](C)(=O)[O-])CC6)cc5)nn(C)c4C)cccc23)cc(C)c1Cl,Potency,[1],inactive
same,Potency,[2],inactive
CO[C@H]1C(=O)[C@]2(C)[C@@H](OC)C[C@H]3OC[C@@]3(OC(C)=O)[C@H]2[C@H](OC(=O)c2ccccc2)[C@]2(O)C[C@H](OC(=O)[C@H](O)[C@@H](NC(=O)OC(C)(C)C)c3ccccc3)C(C)=C1C2(C)C,Potency,[1],1 nM (active)
same,Potency,[2],1.47 µM (active)
CN1C[C@H]2c3ccccc3Oc3ccc(Cl)cc3[C@@H]2C1,Potency,[1],inactive
same,Potency,[2],inactive
COc1ccc(Cc2nccc3cc(OC)c(OC)cc23)cc1OC,Potency,[3],inactive
same,outcome,[8],inactive
same,outcome,[9],inactive
same,outcome,[6],inactive
same,outcome,[5],inactive
CCn1c(C(=O)N(C2CC2)C2CC2)cc2c3c(ncn3C)c(Nc3cc(C)n(C)n3)nc21,Potency,[1],inactive
same,Potency,[2],inactive
NCCS,Potency,[3],inactive
same,outcome,[4],inactive
same,Potency,[7],inactive
same,outcome,[8],inactive
same,outcome,[9],inactive
same,outcome,[6],inactive
same,outcome,[5],inactive
same,Potency,[2],inactive
c1ccc2c(-c3cnn4cc(-c5ccc(N6CCNCC6)cc5)cnc34)ccnc2c1,Potency,[2],inactive
Cc1cccc(Nc2nc(-c3ccncc3)cs2)c1,Potency,[2],inactive
NC(=O)[C@@H](CCC(F)(F)F)N(Cc1ccc(-c2ncon2)cc1F)S(=O)(=O)c1ccc(Cl)cc1,Potency,[2],inactive
CO[C@H]1C[C@@H]2CC[C@@H](C)[C@@](O)(O2)C(=O)C(=O)N2CCCC[C@@H]2C(=O)O[C@H]([C@@H](C)C[C@@H]2CC[C@H](O)[C@H](OC)C2)CC(=O)[C@H](C)C=C(C)[C@@H](O)[C@@H](OC)C(=O)[C@H](C)C[C@H](C)C=CC=CC=C1C,Potency,[2],inactive
